Assay outcomes (PubChem BioAssay)
D2 ag-1 – agonists of human D2 dopamine receptor | P14416 | HEK293 T-REx D2 cells, calcium flux agonist mode | activation, % at 2 µM | hit rate 0.53% among 340,000 | AID 485358;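 active means activation over 3 SD above normal in the single-dose calcium agonist read, cut at about 30% in these data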; further: 0% is about no effect
Target sequence (P14416 whole entry, looked up): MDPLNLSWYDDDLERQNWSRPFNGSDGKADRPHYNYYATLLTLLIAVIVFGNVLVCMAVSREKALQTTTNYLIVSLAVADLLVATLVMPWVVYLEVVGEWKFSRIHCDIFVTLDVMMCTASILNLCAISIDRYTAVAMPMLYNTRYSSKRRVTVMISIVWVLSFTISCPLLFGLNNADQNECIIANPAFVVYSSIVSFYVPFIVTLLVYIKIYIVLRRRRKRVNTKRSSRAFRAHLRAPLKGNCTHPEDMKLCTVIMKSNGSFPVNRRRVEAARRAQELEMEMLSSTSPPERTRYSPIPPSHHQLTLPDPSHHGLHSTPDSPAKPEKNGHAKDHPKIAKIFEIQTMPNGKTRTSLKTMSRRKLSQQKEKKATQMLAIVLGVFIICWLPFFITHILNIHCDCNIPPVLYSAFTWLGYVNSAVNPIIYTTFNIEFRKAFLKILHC
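Tetracycline-induced HEK293 Trex cells with D2 receptor force-coupled to calcium signaling, plated overnight at 30 C and loaded with no-wash calcium dye. Calcium flux read kinetically for 180 s after compound addition; responses flag agonists.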
D2 PAM-1 – positively modulates the human D2 dopamine receptor allosterically; hit rate 0.34% among 340,000; HEK293 T-REx D2, calcium flux, EC20 dopamine potentiation; P14416; potentiation, % at 10 µM; AID 485347;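 active means potentiation over 3 SD above the plate norm, cut at about 30% in these data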; further: 0% is about no effect
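Using a no-wash calcium dye in inducible, force-coupled HEK293 Trex cells expressing D2, we tracked fluorescence each second for 180 s after compound, then for 180 s after EC20 dopamine to detect augmented signalling.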
D2 antagonist – antagonists of human D2 dopamine receptor. P14416. HEK293 TREx D2 cells, calcium flux, dopamine EC80. inhibition, % at 10 µM. hit rate 2% among 340,000. AID 485344; in the data active means inhibition above about 30%; inactive means below that, where a call was filed; further: 0% is about no effect
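Antagonism is scored as inhibition of an EC80 dopamine-evoked calcium signal in a force-coupled, tetracycline-inducible HEK293 T-REx D2 line, with compound present 180 s before agonist.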
D2 ag-2 – human D2 receptor agonism in beta-arrestin assay. activation, % (no concentration beside the values). AID 624465. P14416. DiscoveRx PathHunter D2 beta-arrestin, luminescence, 90 min; 100% = 57 uM dopamine signal. hit rate 0.084% among 360,000; in the data active means activation above about 40%; inconclusive means between about 15% and that limit
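Agonist mode: compounds alone added to overnight-plated D2 PathHunter cells for 90 min at 37 C, with 57 uM final dopamine (EC100) defining full response. Beta-arrestin recruitment detected by chemiluminescent reagent, read after 1 h at ambient temperature.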
D2 PAM-2 – potentiates the human D2 dopamine receptor allosterically | DiscoveRx D2 beta-arrestin cells, luminescence, 90 min; 100% = 57 uM dopamine signal | potentiation, % (test concentration not listed) | hit rate 0.23% among 360,000; in the data active means potentiation above about 50%; inconclusive means mostly about 30% to 49%
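PathHunter D2 cells, attached overnight at 37 deg C, received compound in DMSO plus dopamine at EC20 (50 nM final) for 90 min at 37 deg C. Beta-arrestin recruitment was read as luminescence after 1 h with detection reagent at ambient temperature.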
Active calls of the source: *; ? = inconclusive; / = no result shown. Hits are enriched below; roughly 2.4% of the tested compounds scored in any of these assays.

SMILES | D2 ag-1 | D2 PAM-1 | D2 antagonist | D2 ag-2 | D2 PAM-2
COc1ccc(-n2nc([N+](=O)[O-])c(=NCCCN3CCCC3=O)n2O)cc1 | -1 | -4 | 7 | 10 | 23
COc1ccccc1NS(=O)(=O)c1ccc(NN=C2CCCC2)c([N+](=O)[O-])c1 | -1 | 3 | 34* | 0 | 15
O=[N+]([O-])c1ccc(CNc2ccc(Cl)cc2)s1 | -2 | 4 | 96* | 11 | ?
O=C1CN(C(=O)COC(=O)c2cccs2)c2ccccc2N1 | -1 | 16 | 16 | -5 | -1
Cc1ccccc1CN1C[C@@H]2C[C@@H](c3cnc(N4CCOCC4)s3)N3CCC[C@@]23C1=O | 1 | 1 | 37* | 1 | -7
COc1cc(C(=O)N2CC(=O)Nc3ccc(C)cc3C2c2ccc(F)cc2)cc(OC)c1OC (stereo unspecified) | 2 | -3 | / | / | /
NC(=O)C[n+]1cccc(CNC(=O)c2ccc(OC(F)F)cc2)c1 | 2 | 1 | 32* | -4 | 1
Cc1c(Cl)cccc1N1C(=O)CC(N(O)c2ccccc2)C1=O (stereo unspecified) | 1 | 7 | 0 | 6 | 55*
CCC(C(=O)N1CCN(c2cc(Cl)ccc2C)CC1)n1nc(C)n2c(cc3occc32)c1=O (stereo unspecified) | 1 | -1 | / | / | /
CC(C)(C)c1ccc(-c2cn(-c3ccc(Br)cc3)c3[n+]2CCCS3)cc1 | 1 | -13 | 42* | -1 | -10
CCOc1ccc2[nH]c(=O)c(CN(CCO)Cc3nnnn3CCc3ccccc3)cc2c1 | 0 | -7 | 39* | -4 | -9
CCN(CC)c1ccc2cc(-c3nc(-c4ccc(OC)cc4)cs3)c(=O)oc2c1 | 101* | -19 | 71* | ? | 25
CC(=O)c1cccc(NC(=O)c2ccc3c(c2)CCCC3)c1 | 0 | -30 | 33* | -4 | -50
CC(C)(C)c1ccc(NC(=O)CSc2nnc3scc(-c4ccccc4)n23)cc1 | -2 | -6 | / | / | /
Cc1ccc(C(C)C)cc1NC(=O)Nc1ccc([N+](=O)[O-])cc1 | 4 | -23 | 37* | 9 | -23
COc1cccc(C(=O)N(Cc2ccc(N(C)C)cc2)Cc2ccco2)c1 | 1 | -3 | / | / | /
O=C(NC1CCCC1)c1cc(-c2ccccc2O)on1 | 0 | -6 | 48* | -6 | -7
O=C1CC(c2ccc(S(=O)(=O)NCc3ccccc3)cc2)CN1 (stereo unspecified) | 0 | 4 | 1 | -2 | -1
CC1CC(C)CN(CCOCCSc2ccccc2)C1 (stereo unspecified) | -1 | -21 | 65* | -3 | -30
COc1ccc(Nc2nc(N)nc(CN3CCC(C)CC3)n2)cc1 | 0 | -6 | -3 | -3 | -17
COc1ccc(CN2CCC(C(N)=O)CC2)cc1OCc1ccccc1 | 0 | -4 | -2 | -4 | 0
O=C1C=C(Nc2cccnc2)c2ccccc2C1=O | / | / | / | 12 | 58*
O=[N+]([O-])c1ccc(/C=N/NC(=S)Nc2ccc(Cl)cc2Cl)s1 | 2 | -7 | 45* | -3 | -10
CCOC(=O)Cc1csc(NC(=O)CN2CCN(CC)CC2)n1 | 0 | -1 | -5 | 2 | -5
Cc1ccc2cc3cc(C(=O)N(C)c4ccccc4C)oc3nc2c1 | -1 | 15 | / | / | /
SMILES | D2 ag-1 | D2 PAM-1 | D2 antagonist | D2 ag-2 | D2 PAM-2
O=C(OC(c1ccccc1)c1nccc2ccccc12)c1cc([N+](=O)[O-])cc([N+](=O)[O-])c1 (stereo unspecified) | -1 | 11 | 3 | ? | 81*
N/C(Cc1ccc([N+](=O)[O-])cc1)=N\OC(=O)c1ccccc1F | 1 | 10 | -9 | ? | 153*
COc1ccc(CCNC(=O)Cc2c(C)c3c(cc(C)c4c(C)coc43)oc2=O)cc1 | 0 | 9 | / | / | /
O=C(NC(CO)C(O)c1ccc([N+](=O)[O-])cc1)C(Cl)Cl (stereo unspecified) | 2 | -16 | 52* | 4 | -5
COc1ccc(N2CCN(C(c3cccs3)C(C)NC(=O)C(=O)N3CCOCC3)CC2)cc1 (stereo unspecified) | -1 | -4 | -15 | -1 | 1
CC(=O)c1ccc(N2CCN(c3nc4c(S(=O)(=O)c5ccc(C)c(C)c5)nnn4c4ccc(Cl)cc34)CC2)cc1 | 1 | 4 | / | / | /
CCn1cc([N+](=O)[O-])c(C(=O)Nc2ccc3c(c2)OCCO3)n1 | 1 | -13 | 69* | 4 | 10
COC(=O)c1ccc(CN(Cc2ccc(OC)c(OC)c2)S(=O)(=O)c2ccc(F)c(C(=O)Nc3cc(C)ccc3C)c2)cc1 | -1 | 14 | / | / | /
CCC(C)N1C(=O)/C(=C/c2c(NCCCOC(C)C)nc3c(C)cccn3c2=O)SC1=S (stereo unspecified) | 34* | 20 | 25 | -3 | -3
COc1cc(C(=O)NCCC2=CCCCC2)ccc1OCc1c(C)noc1C | 0 | -10 | 32* | -8 | -3
Cc1ccccc1CCNC(=O)c1cc2cc(S(=O)(=O)N3CCCCC3)ccc2n1C | 1 | -10 | / | / | /
COC(=O)CCC(=O)OC1(C)C(=O)C=C2C=C(C3CC3)N(CC(C)C)C=C2C1=O (stereo unspecified) | 0 | -2 | 32* | / | /
CCOC(=O)Nc1sc(NS(=O)(=O)c2ccccc2)nc1C | 0 | -6 | 1 | 12 | 86*
COc1ccc(N2CCN(Cc3nc(N)nc(Nc4ccccc4OC)n3)CC2)cc1 | 0 | 9 | 8 | -4 | -4
Cc1n[nH]c(C)c1Sc1ccccc1N | 0 | -8 | -7 | 3 | 0
S=C(NCc1ccc2c(c1)OCO2)NC1CCN(Cc2ccccc2)CC1 | 2 | -46 | 103* | -2 | -10
COC(=O)C1CCN(S(=O)(=O)c2cc3c4c(c2)CC(=O)N4CCC3)CC1 | 1 | -3 | / | / | /
Cc1ccc2nc(SCC(=O)N3c4ccccc4CC3C)c(C)cc2c1 (stereo unspecified) | 1 | 32* | 3 | -4 | -26
CCOc1cc(C)nc(N2CCN(C3CCCCC3)CC2)n1 | 1 | 7 | 40* | -1 | -18
CSc1nnc(C)c(=O)n1COC(=O)c1ccccc1 | 0 | 6 | -4 | -1 | 5
COc1ccc(OC)c(NC(=O)Nc2cccc(OCc3cc(=O)n4cc(C)ccc4n3)c2)c1 | -1 | -7 | / | / | /
COc1cccc(CNC(=O)C2CCN(C(=O)N3CCOc4ccc(Cl)cc43)CC2)c1OC | 1 | 7 | / | / | /
CCOC(=O)C1CCN(C(=O)c2cc(S(=O)(=O)N3CCCCCC3)ccc2OC)CC1 | -1 | 10 | 38* | -3 | -10
Cc1ccccc1NC(=O)Nc1nnc(CC(=O)NCc2ccccc2)s1 | 0 | -1 | 31* | -3 | -13
Nc1ccc(-c2ncc(-c3ccccc3)o2)cc1 | -2 | -4 | 0 | 2 | -4
Cc1ccc(NC(=O)c2ccc(OCc3c(C)noc3C)cc2)cc1 | 0 | -5 | -1 | / | /
